“And” between values parts separate entries of the source, which are not always exact repeats. Identical values can stand only once. The source made the active and inactive calls. The calls were made as follows: active = hit-call score of the fitted dose curve at least 0.9, where 1 is the maximum; inactive = score below 0.9.
read-out: Monocyte Chemoattractant Protein-1 (MCP1), CCL2 (gene 6347); assay: BSK_4H_MCP1: BioMAP Diversity Plus: 4H Assay for Monocyte Chemoattractant Protein-1 (MCP1) Biomarker Activity (AID 2283018); conditions: primary human endothelial cells (HUVEC); actives raise or lower the signal
Method: BSK_4H is a cell-based, multiplexed-readout assay that uses umbilical vein endothelium, a human vascular primary cell, with measurements taken at 24 hours after chemical dosing in a 96-well plate.BSK_4H_MCP1 is an assay component measured in the BSK_4H assay. It measures MCP-1 antibody related to regulation of gene expression using ELISA technology.Data from the assay component BSK_4H_MCP1 was analyzed into 1 assay endpoint. This assay endpoint, BSK_4H_MCP1, was analyzed with bidirectional fitting relative to DMSO as the negative control and baseline of activity. Using a type of binding reporter, gain or loss-of-signal activity can be used to understand changes in the signaling as they relate to the gene CCL2. Furthermore, this assay endpoint can be referred to as a primary readout, because this assay has produced multiple assay endpoints where this one serves a signaling function. To generalize the intended target to other relatable targets, this assay endpoint is annotated to the cytokine intended target family, where the subfamily is chemotactic factor.
The levels of cell surface (or secreted, indicated by the prefix "s") biomarker endpoints were measured by ELISA. Overt cytotoxicity to cells in confluent adherent cultures (all systems other than the BT system) was assessed by measuring total protein levels using sulforhodamine B (SRB) staining in parallel cultures at the time of biomarker measurements, indicated as SRB endpoints. For proliferation assays for adherent cell types, individual cell types are cultured at sub-confluence and relative cell numbers quantified by SRB staining at time points optimized for each system (48 h: 3C and CASM3C systems; 72 h: BT and HDF3CGF systems; 96 h: SAg system). SRB was performed by staining cells with 0.1% SRB after fixation with 10% TCA and reading wells at 560 nm.Viability and proliferation of PBMC (T cells) was quantified by Alamar Blue reduction for the SAg and BT systems. For PBMC viability (referred to as PBMC Cytotoxicity within the assay endpoint names), cells were plated (75,000/well in a 96-well plate) and then chemical samples added for 1 h before addition of activators, SEB and TSST-1 (20 ng/mL final concentration each). Cells were incubated for 90 h. Then, Alamar Blue (20 uL/well) (Invitrogen, Cat DAL1100) was added for 6 h, and the plates were read with a fluorescence microplate reader at 546/580 nm (excitation/emission). For PBMC proliferation, cells were plated and activated as above but incubated for only 16 h prior to addition of Alamar Blue. Plates were read after 6 h.

SMILES	outcome	AC50
C=C[Si](OC(C)=O)(OC(C)=O)OC(C)=O	inactive	–
C=CCOc1c(Br)cc(Br)cc1Br	–	20 µM (active)
CCO[Si](C)(OCC)OCC	inactive	–
C=CC=CC=CCCCCC	inactive	–
c1ccc(-c2ccccn2)nc1	–	20 µM (active)
C/C=C\C/C=C/CCCCCCCCOC(C)=O	inactive	–
CCCCC(CC)COCC1CO1 (stereo unspecified)	inactive	–
O=C1CCCN1CCO	inactive	–
CCCCC(CC)COC(=O)c1ccccc1O (stereo unspecified)	–	16.2 µM (active)
S=C(NC1CCCCC1)NC1CCCCC1	inactive	–
CC1OC1C1CCC2(C)OC2C1 (stereo unspecified)	inactive	–
CCOC(=O)c1ccccc1C(=C1C=C(Br)C(=O)C(Br)=C1)c1cc(Br)c(O)c(Br)c1	–	15.5 µM (active) and 13.5 µM (active)
CCCCNc1ccc(NCCCC)c2c1C(=O)c1ccccc1C2=O	–	0.00419 µM (active)
C#CC1(O)CC[C@H]2[C@@H]3CCC4=CCCC[C@@H]4[C@H]3CC[C@@]21C (stereo partly specified)	–	9.46 µM (active)
O=Nc1ccc(O)cc1	inactive	–
CC(C)(c1cc(Br)c(OCCO)c(Br)c1)c1cc(Br)c(OCCO)c(Br)c1	–	5.24 µM (active)
Nc1ccc(N)c(Cl)c1	–	26.1 µM (active) and 14.6 µM (active)
C=CC(=O)OCC(Br)CBr (stereo unspecified)	–	26.6 µM (active)

SMILES	outcome	AC50
COCc1c(C(C)C)nc(C(C)C)c(/C=C/[C@@H](O)C[C@@H](O)CC(=O)O)c1-c1ccc(F)cc1	–	0.00777 µM (active)
CCCCCCCCc1ccc(Nc2ccc(CCCCCCCC)cc2)cc1	inactive	–
CCO[Si](CCCN=C=O)(OCC)OCC	inactive	–
c1ccc2c(c1)ccc1ncccc12	inactive	–
CO[Si](OC)(OC)c1ccccc1	inactive	–
c1ccc2c(c1)ccc1cc3c(ccc4ccccc43)cc12	inactive	–
CN1C(=O)N(C)C(O)C1O (stereo unspecified)	inactive	–
O=C(c1ccc(O)cc1)c1ccc(O)cc1O	inactive	–
O=C(Cl)c1cc(C(=O)Cl)cc(C(=O)Cl)c1	–	12.8 µM (active)
O=C(Nc1ccccc1SSc1ccccc1NC(=O)c1ccccc1)c1ccccc1	–	9.13 µM (active)
O=c1c2ccccc2oc2ccccc12	inactive	–
CCCCC/C=C\C/C=C\CCCCCCCC(=O)OC	inactive	–
CC(C)C(=O)C(C)C	inactive	–
CCOc1nc(F)cc2nc(S(=O)(=O)Nc3c(Cl)cccc3C(=O)OC)nn12	inactive	–
N#[N+]c1ccc2c(S(=O)(=O)[O-])cccc2c1O	inactive	–
C=CCOCC(O)CCl (stereo unspecified)	inactive	–
CCCCCCCCCCCCCCCC[N+](C)(C)CC	–	0.845 µM (active)
COc1ccc2nc(N)sc2c1	inactive	–

From PubChem BioAssay (EPA / NIEHS)
